Common to all, as to assay: DAPPL (digital affinity profiling via proximity ligation, sequencing); 10 mM Tris-HCl pH 7.5, 50 mM NaCl, 1 mM DTT, 4% glycerol, room temperature, 30 min; GST-TFs on glutathione beads, 16-mer random dsDNA library, 0.1% formaldehyde crosslink after washing; high values mean tight binding
What all share (conditions): protein: recombinant; tags: N-terminal GST; dsDNA, one strand shown

The target in one experiment is T1, FLI1 (Homo sapiens, UniProt Q01543 1-452).
T1 sequence: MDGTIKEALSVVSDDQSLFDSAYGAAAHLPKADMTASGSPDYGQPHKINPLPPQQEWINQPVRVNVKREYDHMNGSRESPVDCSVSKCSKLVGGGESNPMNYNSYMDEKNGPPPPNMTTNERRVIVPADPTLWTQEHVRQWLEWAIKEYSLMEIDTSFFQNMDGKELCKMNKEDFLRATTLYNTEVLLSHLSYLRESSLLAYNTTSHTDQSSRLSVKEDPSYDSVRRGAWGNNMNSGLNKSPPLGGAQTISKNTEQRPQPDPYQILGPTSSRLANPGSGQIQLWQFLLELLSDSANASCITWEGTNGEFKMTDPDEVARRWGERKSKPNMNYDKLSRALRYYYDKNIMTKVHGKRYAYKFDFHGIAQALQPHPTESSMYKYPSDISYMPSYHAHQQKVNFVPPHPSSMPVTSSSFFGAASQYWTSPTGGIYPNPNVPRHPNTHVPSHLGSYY
In short, it runs like this:
(§1)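 Pools were built from human transcription factors expressed in yeast as GST fusions, captured on glutathione beads and DNA-barcoded, along with a tag-only sample. Incubation with 200 nmole of a 16-mer random double-stranded DNA library lasted 30 min at room temperature in Tris/NaCl/DTT/glycerol buffer, and was followed by washing, 0.1% formaldehyde crosslinking, proximity ligation, PCR amplification and Illumina NextSeq500 sequencing. Binding signal is the quotient of each hexamer's read frequency for a factor and its frequency for the tag-only sample.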

A further experiment addresses T2, ELK1 (Homo sapiens, UniProt P19419 1-428).
T2 sequence: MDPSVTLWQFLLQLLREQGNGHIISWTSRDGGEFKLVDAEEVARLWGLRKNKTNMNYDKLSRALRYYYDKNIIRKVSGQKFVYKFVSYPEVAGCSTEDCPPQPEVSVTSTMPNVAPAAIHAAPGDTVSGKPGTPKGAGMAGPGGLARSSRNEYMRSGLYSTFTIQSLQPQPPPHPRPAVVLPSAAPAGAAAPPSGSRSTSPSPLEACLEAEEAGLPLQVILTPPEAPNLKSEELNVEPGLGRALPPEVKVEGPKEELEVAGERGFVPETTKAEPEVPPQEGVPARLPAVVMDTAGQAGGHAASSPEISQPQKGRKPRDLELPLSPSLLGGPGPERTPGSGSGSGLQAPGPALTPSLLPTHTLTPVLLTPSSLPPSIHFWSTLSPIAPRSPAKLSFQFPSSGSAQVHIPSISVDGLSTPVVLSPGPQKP
A digest of the protocol:
as §1

For a further experiment, the target named is T3, GABPA (Homo sapiens, UniProt Q06546 1-454).
T3 sequence: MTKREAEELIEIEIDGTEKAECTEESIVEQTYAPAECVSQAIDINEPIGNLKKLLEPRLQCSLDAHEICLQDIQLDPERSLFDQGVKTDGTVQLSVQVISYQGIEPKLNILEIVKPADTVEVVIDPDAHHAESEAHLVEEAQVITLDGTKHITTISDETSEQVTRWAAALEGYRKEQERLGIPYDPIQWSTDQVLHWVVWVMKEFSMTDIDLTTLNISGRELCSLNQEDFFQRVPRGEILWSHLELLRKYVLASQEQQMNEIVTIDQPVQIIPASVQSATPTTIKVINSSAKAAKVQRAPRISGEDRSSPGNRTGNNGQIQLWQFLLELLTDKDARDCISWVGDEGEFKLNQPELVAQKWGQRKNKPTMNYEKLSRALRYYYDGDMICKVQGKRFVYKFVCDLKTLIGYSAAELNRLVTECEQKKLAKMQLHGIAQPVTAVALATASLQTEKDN
A digest of the protocol:
as §1

The target in a further experiment is T4, ERG (Homo sapiens, UniProt P11308 1-479).
T4 sequence: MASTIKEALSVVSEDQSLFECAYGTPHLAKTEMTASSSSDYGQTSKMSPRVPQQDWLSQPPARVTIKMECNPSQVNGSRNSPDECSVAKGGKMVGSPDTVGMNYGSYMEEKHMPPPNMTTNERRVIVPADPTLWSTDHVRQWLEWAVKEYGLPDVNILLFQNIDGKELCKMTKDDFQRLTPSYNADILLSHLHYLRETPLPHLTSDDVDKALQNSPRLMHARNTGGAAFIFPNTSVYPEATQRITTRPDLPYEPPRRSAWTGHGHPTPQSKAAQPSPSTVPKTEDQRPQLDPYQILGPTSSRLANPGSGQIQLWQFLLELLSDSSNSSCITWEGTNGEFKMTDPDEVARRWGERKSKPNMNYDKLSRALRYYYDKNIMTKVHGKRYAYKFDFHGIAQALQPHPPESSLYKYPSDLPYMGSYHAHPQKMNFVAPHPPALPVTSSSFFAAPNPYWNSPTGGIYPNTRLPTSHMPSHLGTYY
A digest of the protocol: as §1

Another experiment has as its target ELF1 (Homo sapiens, UniProt P32519 1-619). In short, it runs like this:
as §1

The target in another experiment is T5, EHF (Homo sapiens, UniProt Q9NZC4 1-300).
T5 sequence: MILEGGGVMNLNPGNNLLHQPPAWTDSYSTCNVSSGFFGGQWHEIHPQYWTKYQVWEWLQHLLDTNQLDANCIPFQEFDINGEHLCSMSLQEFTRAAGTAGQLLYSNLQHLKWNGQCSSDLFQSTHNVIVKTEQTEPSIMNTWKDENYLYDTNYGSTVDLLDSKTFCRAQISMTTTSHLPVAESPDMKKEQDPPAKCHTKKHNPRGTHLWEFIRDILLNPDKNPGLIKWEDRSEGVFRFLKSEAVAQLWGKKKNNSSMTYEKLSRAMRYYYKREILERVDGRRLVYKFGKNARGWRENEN
In short, it runs like this: as §1

The target of the next experiment is SPI1 (Homo sapiens, UniProt P17947 1-270). In short, it runs like this:
as §1

In the next experiment the target is SPIB (Homo sapiens, UniProt Q01892 1-262). In short, it runs like this:
as §1

Another experiment concerns the target T6, ELK3 (Homo sapiens, UniProt P41970 1-407).
T6 sequence: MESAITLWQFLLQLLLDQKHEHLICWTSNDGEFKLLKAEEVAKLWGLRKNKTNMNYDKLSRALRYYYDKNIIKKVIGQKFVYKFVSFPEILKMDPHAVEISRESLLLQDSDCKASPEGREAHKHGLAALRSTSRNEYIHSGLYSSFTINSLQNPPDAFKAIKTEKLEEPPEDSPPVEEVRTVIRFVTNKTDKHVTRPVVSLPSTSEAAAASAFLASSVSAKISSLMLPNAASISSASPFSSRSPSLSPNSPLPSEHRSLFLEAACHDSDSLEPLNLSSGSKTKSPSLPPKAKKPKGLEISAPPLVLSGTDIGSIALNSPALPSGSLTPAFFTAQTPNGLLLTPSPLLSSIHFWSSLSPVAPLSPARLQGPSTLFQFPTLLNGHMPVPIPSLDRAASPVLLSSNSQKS
A digest of the protocol:
as §1

This note sets out measurements from article PMC7862700, “An all-to-all approach to the identification of sequence-specific readers for epigenetic DNA modifications on cytosine”.

Chain of SPIB (Q01892 whole entry): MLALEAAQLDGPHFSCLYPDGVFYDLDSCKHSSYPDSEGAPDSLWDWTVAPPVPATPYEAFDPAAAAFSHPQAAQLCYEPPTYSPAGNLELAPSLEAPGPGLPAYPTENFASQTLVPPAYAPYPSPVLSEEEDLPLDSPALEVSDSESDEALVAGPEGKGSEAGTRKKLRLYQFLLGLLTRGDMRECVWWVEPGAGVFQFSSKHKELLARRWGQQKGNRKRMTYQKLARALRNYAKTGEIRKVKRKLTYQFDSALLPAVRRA
Chain of ELF1 (P32519 whole entry): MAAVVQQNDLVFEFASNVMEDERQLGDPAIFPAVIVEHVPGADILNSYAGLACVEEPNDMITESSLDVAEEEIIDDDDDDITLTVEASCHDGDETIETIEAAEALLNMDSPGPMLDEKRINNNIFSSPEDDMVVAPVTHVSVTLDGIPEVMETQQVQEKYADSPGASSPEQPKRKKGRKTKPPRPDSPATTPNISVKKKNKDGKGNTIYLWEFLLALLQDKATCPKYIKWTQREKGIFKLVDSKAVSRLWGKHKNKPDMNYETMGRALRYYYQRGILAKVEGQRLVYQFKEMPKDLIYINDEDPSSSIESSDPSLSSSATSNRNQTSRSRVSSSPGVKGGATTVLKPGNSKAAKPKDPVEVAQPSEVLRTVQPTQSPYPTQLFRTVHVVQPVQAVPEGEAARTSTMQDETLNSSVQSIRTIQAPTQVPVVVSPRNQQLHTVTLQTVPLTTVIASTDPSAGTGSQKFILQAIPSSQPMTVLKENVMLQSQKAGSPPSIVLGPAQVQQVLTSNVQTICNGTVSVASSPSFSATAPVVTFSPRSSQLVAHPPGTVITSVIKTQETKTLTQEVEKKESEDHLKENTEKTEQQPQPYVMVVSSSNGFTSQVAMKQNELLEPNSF

As for CTTAAC, the binding signal in the experiment with FLI1 was 1.21 fold enrichment (6-mer frequency, TF over GST control); with ELK1, 1.17 fold enrichment (6-mer frequency, TF over GST control); with GABPA, 1.28 fold enrichment (6-mer frequency, TF over GST control); with ERG it was 1.26 fold enrichment (6-mer frequency, TF over GST control); in the experiment with ELF1, 1.35 fold enrichment (6-mer frequency, TF over GST control); with EHF, 1.26 fold enrichment (6-mer frequency, TF over GST control). Further, the binding signal is 1.32 fold enrichment (6-mer frequency, TF over GST control) with SPI1; 1.4 fold enrichment (6-mer frequency, TF over GST control) in the experiment with SPIB; 1.31 fold enrichment (6-mer frequency, TF over GST control) with ELK3.

Consider AACTGG, for which the binding signal with FLI1 is 1.22 fold enrichment (6-mer frequency, TF over GST control); with ELK1, 1.22 fold enrichment (6-mer frequency, TF over GST control); with GABPA it was 1.29 fold enrichment (6-mer frequency, TF over GST control); with ERG it was 1.31 fold enrichment (6-mer frequency, TF over GST control); in the experiment with ELF1 it was 1.27 fold enrichment (6-mer frequency, TF over GST control); in the experiment with EHF, 1.17 fold enrichment (6-mer frequency, TF over GST control). Besides, the binding signal with SPI1 was 1.31 fold enrichment (6-mer frequency, TF over GST control); with SPIB, 1.25 fold enrichment (6-mer frequency, TF over GST control); with ELK3, 1.28 fold enrichment (6-mer frequency, TF over GST control).

For the sequence GCCCTT, the binding signal with FLI1 was 1.23 fold enrichment (6-mer frequency, TF over GST control); with ELK1 it was 1.11 fold enrichment (6-mer frequency, TF over GST control); in the experiment with GABPA it was 1.18 fold enrichment (6-mer frequency, TF over GST control); with ERG it was 1.16 fold enrichment (6-mer frequency, TF over GST control); with ELF1 it was 1.25 fold enrichment (6-mer frequency, TF over GST control); in the experiment with EHF, 1.19 fold enrichment (6-mer frequency, TF over GST control). Moreover, the binding signal in the experiment with SPI1 is 1.22 fold enrichment (6-mer frequency, TF over GST control); in the experiment with SPIB, 1.28 fold enrichment (6-mer frequency, TF over GST control); in the experiment with ELK3 it was 1.24 fold enrichment (6-mer frequency, TF over GST control).

For the sequence ATCCTA, the binding signal in the experiment with FLI1 was 1.54 fold enrichment (6-mer frequency, TF over GST control); with ELK1, 1.34 fold enrichment (6-mer frequency, TF over GST control); in the experiment with GABPA, 1.37 fold enrichment (6-mer frequency, TF over GST control); with ERG, 1.4 fold enrichment (6-mer frequency, TF over GST control); with ELF1 it was 1.37 fold enrichment (6-mer frequency, TF over GST control); in the experiment with EHF, 1.3 fold enrichment (6-mer frequency, TF over GST control). For the same sequence, the binding signal with SPI1 was 1.27 fold enrichment (6-mer frequency, TF over GST control); with SPIB, 1.48 fold enrichment (6-mer frequency, TF over GST control); in the experiment with ELK3, 1.43 fold enrichment (6-mer frequency, TF over GST control).

Consider CCTTCT, for which the binding signal with FLI1 was 1.62 fold enrichment (6-mer frequency, TF over GST control); with ELK1, 1.42 fold enrichment (6-mer frequency, TF over GST control); with GABPA, 1.6 fold enrichment (6-mer frequency, TF over GST control); in the experiment with ERG it was 1.54 fold enrichment (6-mer frequency, TF over GST control); with ELF1, 1.63 fold enrichment (6-mer frequency, TF over GST control); with EHF it was 1.67 fold enrichment (6-mer frequency, TF over GST control). Besides, the binding signal is 1.67 fold enrichment (6-mer frequency, TF over GST control) in the experiment with SPI1; 1.56 fold enrichment (6-mer frequency, TF over GST control) with SPIB; 1.79 fold enrichment (6-mer frequency, TF over GST control) in the experiment with ELK3.

Consider AGATTC, for which the binding signal is 1.15 fold enrichment (6-mer frequency, TF over GST control) in the experiment with FLI1; 1.14 fold enrichment (6-mer frequency, TF over GST control) in the experiment with ELK1; 1.16 fold enrichment (6-mer frequency, TF over GST control) with GABPA; 1.19 fold enrichment (6-mer frequency, TF over GST control) with ERG; 1.21 fold enrichment (6-mer frequency, TF over GST control) with ELF1; 1.2 fold enrichment (6-mer frequency, TF over GST control) with EHF. Also, the binding signal was 1.22 fold enrichment (6-mer frequency, TF over GST control) with SPI1; 1.14 fold enrichment (6-mer frequency, TF over GST control) in the experiment with SPIB; 1.07 fold enrichment (6-mer frequency, TF over GST control) in the experiment with ELK3.

For the sequence TTACAT, the binding signal with FLI1 was 1.3 fold enrichment (6-mer frequency, TF over GST control); with ELK1, 1.27 fold enrichment (6-mer frequency, TF over GST control); in the experiment with GABPA it was 1.38 fold enrichment (6-mer frequency, TF over GST control); with ERG, 1.31 fold enrichment (6-mer frequency, TF over GST control); with ELF1, 1.31 fold enrichment (6-mer frequency, TF over GST control); with EHF it was 1.43 fold enrichment (6-mer frequency, TF over GST control). The binding signal in the experiment with SPI1 was 1.3 fold enrichment (6-mer frequency, TF over GST control); with SPIB, 1.3 fold enrichment (6-mer frequency, TF over GST control); with ELK3, 1.36 fold enrichment (6-mer frequency, TF over GST control).

In the case of TTTGTA, the binding signal in the experiment with FLI1 is 1.64 fold enrichment (6-mer frequency, TF over GST control); with ELK1, 1.47 fold enrichment (6-mer frequency, TF over GST control); in the experiment with GABPA, 1.48 fold enrichment (6-mer frequency, TF over GST control); with ERG, 1.53 fold enrichment (6-mer frequency, TF over GST control); with ELF1 it was 1.56 fold enrichment (6-mer frequency, TF over GST control); in the experiment with EHF it was 1.55 fold enrichment (6-mer frequency, TF over GST control). Further, the binding signal with SPI1 was 1.54 fold enrichment (6-mer frequency, TF over GST control); with SPIB, 1.65 fold enrichment (6-mer frequency, TF over GST control); in the experiment with ELK3, 1.51 fold enrichment (6-mer frequency, TF over GST control).
